{
  "source": "PubChem BioAssay (NCI)",
  "note": "Compounds without any hit were thinned out: in the full panel of roughly 83,000, 20% have a hit.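 Single-dose data. Exposure time 48 hours. Values below 10 considered active.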 The source made the active and inactive calls.",
  "data": [
    {"system": "HL-60(TB) leukemia", "assay": "NCI-60 one-dose screen, 48 h (100 = growth as untreated, 0 = no growth, -100 = all killed)", "settings": "10 µM unless noted", "values": [
      {"molecule": "CCOC(=O)C(CC(=O)O)=C(C(=O)OCC)C(=O)OCC", "growth": "99.6% (inactive)"},
      {"molecule": "CC12OC(CC(O)C1O)n1c3ccccc3c3c4c(c5c6ccccc6n2c5c31)C(=O)N(CCN1CCOCC1)C4=O", "note": "(stereo not given)", "growth": "7.54% (active)"},
      {"molecule": "O=C1CN(c2ccccc2)C(=O)C1C(=O)Nc1ccc(Cl)c(Cl)c1", "note": "(stereo not given)", "growth": "7.75% [100 µM] (active)"},
      {"molecule": "O=C(Nc1ccncc1)C(=O)c1cn(S(=O)(=O)c2ccc(Oc3ccccc3)cc2)c2ccccc12", "growth": "70.5% (inactive)"},
      {"molecule": "Nc1nc(N)c2c(n1)NC(c1ccccc1)C1CCc3ccccc3C1=N2", "note": "(stereo not given)", "growth": "-11.2% (active)"},
      {"molecule": "CC1(C)CC[C@]2(C(=O)NCC#CCN3CCOCC3)CC[C@]3(C)C(=CC[C@@H]4[C@@]5(C)Cc6c([nH]c7ccccc67)C(C)(C)[C@@H]5CC[C@]43C)[C@@H]2C1", "growth": "62.7% (inactive)"},
      {"molecule": "Cc1cc(Nc2cccc(F)c2)nc(NCc2ccccc2)n1", "growth": "24.1% (inactive)"},
      {"molecule": "CC(=O)Nc1cc2c(cc1Cl)Cc1cc(Cl)ccc1-2", "growth": "114% (inactive)"},
      {"molecule": "CC(=O)c1ccc(C(C)(C)C)cc1", "growth": "100% (inactive)"},
      {"molecule": "O/N=C/c1ccncc1", "growth": "110% (inactive)"},
      {"molecule": "FCc1nc2nc(Cl)c(Cl)nc2[nH]1", "growth": "102% (inactive)"},
      {"molecule": "CC/C=C/[C@@H]1C=C[C@@H]2CCC[C@H]2[C@@H]1CC[C@H](O)[C@H](C)N", "growth": "-61.6% (active)"},
      {"molecule": "c1cnc2ccc3ncccc3c2c1", "growth": "98.9% (inactive)"},
      {"molecule": "OCCNCCNC(Cc1ccc(Cl)cc1)c1ccccc1", "note": "(stereo not given)", "growth": "76.4% (inactive)"},
      {"molecule": "N#Cc1c(-c2ccc(Cl)cc2)nc(NCCO)[nH]c1=O", "growth": "102% (inactive)"},
      {"molecule": "CC1(C)c2ccccc2C(=O)C1(Br)Cc1ccccc1", "note": "(stereo not given)", "growth": "9.51% (active)"},
      {"molecule": "O=C1CCC(C(=O)NN(c2ccccc2)c2ccccc2)N1", "note": "(stereo not given)", "growth": "-18.8% (active)"},
      {"molecule": "O=S(=O)(NCCNc1nccc(-c2c(-c3ccc(F)cc3)nc3sccn23)n1)c1ccc2ccccc2c1", "growth": "88.1% (inactive)"},
      {"molecule": "CCC(C#N)(CC)c1ccccc1", "growth": "102% (inactive)"},
      {"molecule": "NC(N)=NN=c1c(=O)c2ccccc2c1=O", "growth": "95.2% (inactive)"},
      {"molecule": "CC1(C)C(=O)/C(=C\\c2ccc(C(F)(F)F)cc2)C[C@]2(C)[C@H]3CC[C@@H]4[C@H]5[C@H](C(=O)/C=C/c6ccc(C(F)(F)F)cc6)CC[C@]5(CO)CC[C@@]4(C)[C@]3(C)CC[C@@H]12", "growth": "92% (inactive)"},
      {"molecule": "Cc1cc(C)c2c(n1)sc1c(Nc3ccc(Cl)cc3)ncnc12", "growth": "-19.1% (active)"},
      {"molecule": "O=C1Nc2cc(-c3ccc(NC(=O)c4ccccc4)cc3)ccc2/C1=C/c1ccc[nH]1", "growth": "99.2% (inactive)"},
      {"molecule": "O=[N+]([O-])c1ccc(-c2noc(-c3cccs3)n2)cc1", "growth": "70.1% (inactive)"},
      {"molecule": "COC(=O)N1CC(Oc2ccccn2)C2CC1c1ccccc1O2", "note": "(stereo not given)", "growth": "99.8% (inactive)"},
      {"molecule": "O=C(CN1CCOCC1)Nc1ccc2ncnc(Nc3ccc(Oc4cccc(C(F)(F)F)c4)c(Cl)c3)c2c1", "growth": "70.1% (inactive)"},
      {"molecule": "O=C1C(c2c[nH]c3ccccc23)=C(c2coc3cc(Br)ccc23)C(=O)N1O", "growth": "103% (inactive)"},
      {"molecule": "CCNCCNc1cc(C2CCCC2)c(C#N)c2nc3ccccc3n12", "growth": "-59.3% (active)"},
      {"molecule": "CCOC(=O)C1=NN(c2ccc(Cl)cc2)C2C3N(c4ccc(Cl)cc4)N=C(C(=O)OCC)N3c3ccccc3N12", "note": "(stereo not given)", "growth": "-67.8% (active)"},
      {"molecule": "O=S(=O)(Nc1cc(F)cc(Cl)c1)c1ccc(-c2cnc(C3CC3)o2)cc1", "growth": "7.71% (active)"},
      {"molecule": "CCCn1cnc2c(c1=N)C(c1ccc(Cl)cc1)c1sc3c(F)cccc3c1O2", "note": "(stereo not given)", "growth": "62.5% (inactive)"},
      {"molecule": "O[C@@H](c1cc(C(F)(F)F)nc2c(C(F)(F)F)cccc12)[C@H]1CCCCN1", "growth": "59.4% (inactive)"},
      {"molecule": "CCCCNC(=O)Oc1ccc(/C(=C(\\C)c2ccccc2)c2ccc(OCCN(CC)CC)cc2)cc1", "growth": "21.3% (inactive)"},
      {"molecule": "Clc1ccc2c(c1)-c1ccccc1C1=NCCN12", "growth": "38.1% (inactive)"},
      {"molecule": "CN1CCN(C(=O)[C@@]2(C)CC[C@]3(C)CC[C@]4(C)C(=CC[C@@H]5[C@@]6(C)C/C(=C/c7ccncc7)C(=O)C(C)(C)[C@@H]6CC[C@]54C)[C@@H]3C2)CC1", "growth": "-8.87% (active)"},
      {"molecule": "O=C(Cc1ccc(/C=C/C(=O)c2ncc[nH]2)cc1)Nc1ccc(Cl)cc1", "growth": "-14.5% (active)"},
      {"molecule": "COc1ccc(/C=C\\c2cc(OC)c(OC)c(OC)c2)cc1OC(=O)c1cccc(Cn2cc(CCOC(=O)[C@H](N)Cc3cn(C)c4ccccc34)nn2)c1", "growth": "-42.7% (active)"},
      {"molecule": "CCCCC1Nc2nc(SC)n(C)c(=O)c2CN(Cc2ccccc2)C1=O", "note": "(stereo not given)", "growth": "111% (inactive)"},
      {"molecule": "COc1cc(-c2ccc3cc(OC)c(OC)c(OC)c3c2)cc(OC)c1OC", "growth": "67.4% (inactive)"},
      {"molecule": "CNC(=O)CCN1CCN(CC/C=C2\\c3ccccc3Sc3ccc(Cl)cc32)CC1", "growth": "50.2% (inactive)"}
    ]}
  ]
}
